# Experimental data as given in PubChem BioAssay.
# Calls of active or inactive are those of the source. Unless noted, no rule for the calls is given here.
# Key:
# [1] = tested on: XIP peptide (Xip251-270) binding; experiment: small-molecule binders of XIP peptide, primary screen, biochemical, small-molecule microarray, fluorescence 635/667 nm, 0.1 µg/mL protein (AID 1182); settings: fluorescent protein binding, 635 nm, higher = more signal, called active from +8 up or from −8 down
# XIP peptide (Xip251-270) = experiment: small-molecule binders of XIP peptide, primary screen, biochemical, small-molecule microarray, fluorescence 635/667 nm, 0.5 µg/mL protein (AID 1183); settings: small-molecule microarray binding, fluorescence 635 nm; higher = more signal
# [2] = Plasmodium falciparum growth inhibition, primary screen, strain 3D7, DAPI fluorescence, 100 nL (AID 1184);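 also: parasites grown inside human red blood cells in medium with human serum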; settings: P. falciparum 3D7 growth, 3 d, higher = more signal
# [3] = molecular target: Homeobox protein Hox-A13 (Mus musculus) (UniProt Q62424); experiment: inhibitors of HoxA13-DNA binding, primary screen, biochemical, fluorescence polarization, labeled oligonucleotide (AID 1185); settings: 15 min, higher = more signal, called active from +8 up or from −8 down
# Homeobox protein Hox-A13 (Mus musculus), sequence (Q62424 whole entry, looked up): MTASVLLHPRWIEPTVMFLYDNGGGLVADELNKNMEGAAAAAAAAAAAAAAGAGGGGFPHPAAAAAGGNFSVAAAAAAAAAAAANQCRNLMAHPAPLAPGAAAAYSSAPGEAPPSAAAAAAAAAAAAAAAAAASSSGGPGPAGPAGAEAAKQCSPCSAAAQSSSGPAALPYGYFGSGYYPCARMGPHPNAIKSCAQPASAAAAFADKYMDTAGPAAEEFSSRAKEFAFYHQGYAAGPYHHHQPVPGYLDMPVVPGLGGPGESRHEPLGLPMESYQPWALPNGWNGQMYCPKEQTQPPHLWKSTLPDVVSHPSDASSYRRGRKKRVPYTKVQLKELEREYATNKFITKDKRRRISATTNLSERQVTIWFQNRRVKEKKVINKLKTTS
# [4] = inhibitors of hydroxyurea-induced Chk1 phosphorylation, primary screen, imaging, HeLa, phospho-Chk1 antibody, percent positive cells (AID 1186); settings: hydroxyurea-induced phospho-Chk1 immunofluorescence imaging, higher = more signal
# [5] = inhibitors of hydroxyurea-induced Chk1 phosphorylation, primary screen, imaging, HeLa, phospho-Chk1 nuclear intensity (AID 1187); settings: hydroxyurea-induced phospho-Chk1 immunofluorescence imaging, higher = more signal
Compound,composite z-score [1],composite z-score (XIP peptide (Xip251-270)),z-score [2],z-score [3],z-score [4],z-score [5]
C=CCOC(=O)[C@@H]1[C@H]2C(=O)O[C@H](c3ccccc3)[C@H](c3ccccc3)N2[C@H](c2ccc(OCCOC(=O)[C@@H]3C[C@@H]4C(=O)NCC(=O)N4[C@@H]3c3cccc(OCCO)c3)cc2)[C@@]12C(=O)Nc1ccc(I)cc12,0.567 (inactive),0.765,-1.6,0.8 (inactive),1.07 (inactive),0.783 (inactive)
O=C1O[C@@H](c2ccccc2)[C@@H](c2ccccc2)N2[C@@H](c3ccccc3OCCO)[C@]3(C(=O)Nc4ccc(C#CC5(O)CCCCCC5)cc43)[C@@H](C(=O)Nc3nc4ccccc4s3)[C@H]12,0.0985 (inactive),0.626,-2.16,2.1 (inactive),0.329 (inactive),0.288 (inactive)
COCCOC(=O)N1C(=O)[C@@]2(c3cc(C#CCNC(N)=O)ccc31)[C@H](C(=O)N1CCc3cc(OC)c(OC)cc3C1)[C@H]1C(=O)O[C@H](c3ccccc3)[C@H](c3ccccc3)N1[C@@H]2c1ccc(OCCO)cc1,0.034 (inactive),0.616,-1.3,1.53 (inactive),-0.184 (inactive),-0.0927 (inactive)
COC(=O)C[C@@H]1C[C@H](C)[C@]2(O1)C(=O)N(Cc1ccccc1)c1ccc(NC(C)=O)cc12,-0.16 (inactive),0.295,-1.78,-3.77 (inactive),-0.139 (inactive),-0.194 (inactive)
COCCOC(=O)N1C(=O)[C@@]2(c3cc(C#CCC(C(=O)OC)C(=O)OC)ccc31)[C@H](C(=O)N1CCN(c3ncccn3)CC1)[C@H]1C(=O)O[C@H](c3ccccc3)[C@H](c3ccccc3)N1[C@@H]2c1ccc(OCCO)cc1,0.262 (inactive),0.698,-2.22,2.45 (inactive),-0.576 (inactive),-0.833 (inactive)
C=CCC(OC(C)=O)[C@@H]1[C@@H](N(Cc2cccc3ccccc23)C(=O)c2ccc(C)cc2)c2cc(OCCCO)ccc2N1C(=O)Cc1ccc(OC)cc1 (stereo not given in full),-0.262 (inactive),-0.241,-0.805,-0.287 (inactive),-0.446 (inactive),-0.126 (inactive)
C=CCOC(=O)[C@@H]1[C@H]2C(=O)O[C@H](c3ccccc3)[C@H](c3ccccc3)N2[C@H](c2ccc(OCCOC(=O)[C@@H]3C[C@@H]4C(=O)N[C@@H](Cc5ccccc5)C(=O)N4[C@@H]3c3cccc(OCCO)c3)cc2)[C@@]12C(=O)Nc1ccc(I)cc12,0.299 (inactive),0.738,-1.69,-0.282 (inactive),0.0948 (inactive),0.608 (inactive)
C=C(COC)/C(=C/C[C@H](OC(=O)c1ccncc1)c1cccc(OCCO)c1)c1cc(C(=O)OC)ccc1OC,1.46 (inactive),0.153,-2.96,-4.05 (inactive),-0.681 (inactive),-0.764 (inactive)
CC(C)OC(=O)CC(=O)CC(O)c1ccc(C#N)cc1 (stereo not given),3.17 (inactive),0.21,0.393,-0.306 (inactive),-1.26 (inactive),-1.44 (inactive)
C=CCNC(=O)[C@@H]1[C@H]2C(=O)O[C@H](c3ccccc3)[C@H](c3ccccc3)N2[C@H](c2ccc(OCCO)cc2)[C@@]12C(=O)Nc1ccccc12,0.0997 (inactive),0.371,-1.09,-4.6 (inactive),-0.122 (inactive),-0.303 (inactive)
N[C@@H](Cc1ccccc1)Cn1cc(-c2ccccc2)nn1,-0.259 (inactive),-0.533,0.942,-0.823 (inactive),0.201 (inactive),0.117 (inactive)
O=C1OCC=C[C@H]2OC34C=CCN(c5ccc(Cl)cc5)C(=O)[C@H]3N(CCCCCCO)C(=O)[C@@H]4[C@@H]12 (stereo not given in full),-0.513 (inactive),-1.03,-0.358,-4.21 (inactive),-0.181 (inactive),-0.0007 (inactive)
O=C1[C@]2(CO)C=C(Br)[C@@H](C[C@@H]2c2ccccc2)[C@@]12CO2,-0.0567 (inactive),0.0525,0.808,-2.52 (inactive),-0.0932 (inactive),-0.0264 (inactive)
COc1ccc(C(O)C2C=CC3C(=O)N(C)C(=O)C3N2Nc2ccccc2)cc1OCc1ccccc1 (stereo not given),0.492 (inactive),0.879,0.039,-4.69 (inactive),0.593 (inactive),0.344 (inactive)
CCN(CC)c1ccc(N2CC=CC34O[C@@H]5/C=C\CCCOC(=O)C5[C@H]3C(=O)N(C(CO)C(C)C)[C@@H]4C2=O)cc1 (stereo not given in full),1.05 (inactive),0.559,0.604,-6.07 (inactive),0.169 (inactive),-0.0477 (inactive)
CCCNC(=O)[C@@]1(c2ccc([N+](=O)[O-])cc2)CC(=O)N(CC23CC4CC(CC(C4)C2)C3)[C@@H]1c1ccc(CO)cc1,0.462 (inactive),0.424,0.0816,-4.89 (inactive),-0.29 (inactive),-0.683 (inactive)
CCCCCN1CC=CC23O[C@@H]4C=CCOC(=O)[C@@H]4[C@H]2C(=O)N(CCCO)[C@@H]3C1=O (stereo not given in full),0.591 (inactive),0.747,-1.8,-3.67 (inactive),0.679 (inactive),0.402 (inactive)
Cc1ccc(S[C@]2(C(=O)O)CC(=O)N(C3Cc4ccccc4C3)[C@@H]2c2ccc(CO)cc2I)cc1,-0.33 (inactive),0.464,-0.111,-2.79 (inactive),0.229 (inactive),0.584 (inactive)
O=C1N(CCS(=O)(=O)c2ccccc2)Cc2ccccc2C[C@]12N=C(c1ccc(OCCCO)cc1)O[C@@H]2c1ccccc1,0.194 (inactive),0.789,-2.34,-2.61 (inactive),-0.719 (inactive),-0.709 (inactive)
COC(=O)c1ccc(C(O)C2C=CC3C(=O)N(C)C(=O)C3N2NC(=O)OC(C)(C)C)o1 (stereo not given),3.49 (inactive),0.789,0.926,-1.46 (inactive),-0.0792 (inactive),-0.0828 (inactive)
N#Cc1ccc(NN2C(C(O)C3CCCCC3)C=CC3C(=O)N(c4ccccc4)C(=O)C32)cc1 (stereo not given),0.769 (inactive),0.694,0.898,-2.14 (inactive),-0.14 (inactive),-0.0947 (inactive)
O=C(CS)NCCCCCCNC(=O)[C@H]1C[C@H]2C(=O)NCC(=O)N2[C@H]1c1ccc(O)cc1,0.545 (inactive),0.832,0.509,-2.43 (inactive),0.419 (inactive),0.37 (inactive)
CC(C)C(=C=CC[C@H](O)c1cccc(OCCO)c1)C[C@H](O)COCc1ccccc1,0.31 (inactive),-0.376,-1.49,-3.93 (inactive),-0.648 (inactive),-0.289 (inactive)
Cc1ccc(F)cc1S(=O)(=O)N[C@@H]1CCN(Cc2ccc(-c3ccccc3)cc2)C1,0.765 (inactive),0.479,-1.89,-4.9 (inactive),-0.23 (inactive),-0.0784 (inactive)
COc1ccc([Si](C)(C)[C@H]2[C@H](CC(=O)N(CCO)Cc3ccccc3)O[C@@]3(C(=O)N(Cc4cccc(N5CCC5=O)c4)c4ccccc43)[C@@H]2C)cc1,0.0163 (inactive),0.281,-2.84,-2.16 (inactive),-1.46 (inactive),-1.2 (inactive)
C=CCC(OC(C)=O)[C@@H]1[C@@H](N(Cc2ccc(-c3ccccc3)cc2)C(=O)Cc2ccc(F)cc2)c2cc(OCCCO)ccc2N1C(=O)c1ccc2ccccc2n1 (stereo not given in full),-0.517 (inactive),-0.32,-1.35,-1.5 (inactive),0.344 (inactive),-0.0849 (inactive)
COCCOC(=O)N1C(=O)[C@@]2(c3cc(C#CCNC(N)=O)ccc31)[C@H](C(=O)N1CCN(c3ncccn3)CC1)[C@H]1C(=O)O[C@H](c3ccccc3)[C@H](c3ccccc3)N1[C@@H]2c1ccccc1OCCO,1.56 (inactive),0.588,-2.4,-1.39 (inactive),0.197 (inactive),0.886 (inactive)
CCOC(=O)C1=CCC(c2ccc(C#N)cc2)N(S(=O)(=O)c2ccc(C)cc2)C1 (stereo not given),1.79 (inactive),0.766,-1.33,-3.74 (inactive),-0.308 (inactive),-1.22 (inactive)
Cc1cc(C)c(C(O)C2C=CC3C(=O)N(C)C(=O)C3N2Nc2ccccc2)c(C)c1 (stereo not given),-0.0222 (inactive),0.794,0.642,-2.71 (inactive),0.195 (inactive),-0.137 (inactive)
O=C1O[C@H](c2ccccc2)[C@H](c2ccccc2)N2[C@H]1[C@@H](C(=O)Nc1nc3ccccc3s1)[C@]1(C(=O)Nc3ccccc31)[C@H]2c1ccc(O)cc1,-0.0105 (inactive),0.143,-0.739,-0.0851 (inactive),0.282 (inactive),0.134 (inactive)
